Data on six compounds can be found in PubChem BioAssay (NCATS).

Experiment [1] addresses Cellular tumor antigen p53 (Homo sapiens) (UniProt P04637). The experiment is described as follows: Primary qHTS for small molecule compounds that upregulate eGFP-tagged delta133p53alpha (in N-terminal) cells. (AID 2060322).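 For activation: series mostly up to about 56 µM; 0% = DMSO vehicle and 100% = reference activator.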 Note: nearly all actives have a fitted effect of over 75% in size. Note: potency is the fitted concentration of half-maximal effect. As to conditions: NCI-H358 eGFP-delta133p53alpha fluorescence, 24 h; activation: stronger effect = higher value. The essentials: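 NCI-H358 cells pre-induced 24 h with 10 ng/ml doxycycline to express N-terminal eGFP-delta133p53alpha, then dosed 24 h at 37C without doxycycline; fixed, Hoechst-stained, GFP intensity by laser scanning cytometry, normalized to DMSO (0%) and 57.5 uM 5-azacytidine (100%).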
A general note: qHTS replaces the single test concentration by a dilution series.

For experiment [2], the target named is Aldehyde dehydrogenase, mitochondrial (Homo sapiens) (UniProt P05091). Nature of the experiment: qHTS for Inhibitors of the Aldehyde Dehydrogenase Family (ALDH2) Primary screen (AID 2061308).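 Note: plate controls were vehicle for no effect and reference inhibitor for full effect; nearly all actives have a fitted effect of over 55% in size.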
Experiment [3] addresses Retinaldehyde dehydrogenase 3 (Homo sapiens) (UniProt P47895). The experiment is described as follows: qHTS for Inhibitors of the Aldehyde Dehydrogenase Family (ALDH1A3) Primary screen (AID 2061315).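 Note: plate controls were DMSO vehicle for no effect and reference inhibitor for full effect.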

Inconclusive results are not listed. Unmarked numbers belong to inactive results. Activity calls are given as the source filed them. Calls come from the whole dose curve; as a rule, active = well fitted curve in the direction sought with a large enough effect; inconclusive = small, poorly fitted or top-dose-only effect, or another doubt; inactive = no such curve, though single readings can be large; an effect the other way counts as inactive or inconclusive.

Chain of Cellular tumor antigen p53 (Homo sapiens) (P04637 whole entry, looked up): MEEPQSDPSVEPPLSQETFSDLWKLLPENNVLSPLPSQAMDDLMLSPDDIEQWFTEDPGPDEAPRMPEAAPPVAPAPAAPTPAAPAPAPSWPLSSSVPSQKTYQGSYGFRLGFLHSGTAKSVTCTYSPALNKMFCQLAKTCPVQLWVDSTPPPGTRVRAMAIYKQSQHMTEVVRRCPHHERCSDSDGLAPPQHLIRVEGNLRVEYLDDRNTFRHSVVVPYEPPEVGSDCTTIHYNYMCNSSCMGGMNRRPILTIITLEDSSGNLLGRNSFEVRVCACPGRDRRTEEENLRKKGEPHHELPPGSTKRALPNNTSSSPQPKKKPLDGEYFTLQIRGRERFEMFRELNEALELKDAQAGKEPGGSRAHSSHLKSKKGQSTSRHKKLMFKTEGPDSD

For the compound `C[C@@H]1O[C@@H](O[C@H]2[C@@H](OC(=O)[C@]34CCC(C)(C)CC3C3=CCC5[C@@]6(C)C[C@H](O)[C@H](O[C@@H]7O[C@H](C(=O)O)[C@@H](O)[C@H](O)[C@H]7O)[C@@](C)(C(=O)O)C6CC[C@@]5(C)[C@]3(C)CC4)OC[C@H](O)[C@@H]2O)[C@H](O)[C@H](O)[C@H]1O[C@@H]1OC[C@@H](O)[C@H](O)[C@H]1O` (stereo partly drawn), in experiment [1], the activation was -8.93%. Besides, the Potency entry in experiment [2] and in experiment [3] was “inactive” throughout.
`CC1(C)CC[C@]2(C(=O)O[C@@H]3O[C@H](CO)[C@@H](O)[C@H](O)[C@H]3O)CC[C@]3(C)C(=CCC4[C@@]5(C)CC[C@H](O[C@@H]6O[C@H](C(=O)O)[C@@H](O[C@@H]7O[C@H](CO)[C@@H](O)[C@H](O)[C@H]7O)[C@H](O)[C@H]6O)C(C)(C)C5CC[C@]43C)C2C1` (stereo partly drawn): the activation in experiment [1] is -26.7%. Moreover, the Potency entry in experiment [2] and in experiment [3] was “inactive” each time.
Turning to `Fc1ccc(N2CCCCC2)c(NC(=S)c2ccncc2)c1`, in experiment [1], the activation is -8.04%. The Potency entry in experiment [2] and in experiment [3] was “inactive” in each case.
As for `CC(=O)OC(C)(C)/C=C/C(=O)[C@](C)(O)C1[C@H](O)C[C@@]2(C)[C@@H]3CC=C4[C@@H](C[C@H](O[C@@H]5O[C@H](CO)[C@@H](O)[C@H](O)[C@H]5O)C(=O)C4(C)C)[C@]3(C)C(=O)C[C@]12C` (stereo partly drawn), the activation in experiment [1] is -10.7%. The Potency entry in experiment [2] and in experiment [3] was “inactive” each time.
For the compound `Nc1nc2c(ncn2CCC(CO)CO)c(=O)[nH]1`, the activation in experiment [1] was -5.36%. Also, the Potency entry in experiment [2] and in experiment [3] was “inactive” throughout.
With `C=C(C)C(=O)OC1CC(CO)CCC/C(CO)=C/C2OC(=O)C(=C)C21` (stereo not drawn), in experiment [1], the Potency is 14.8 µM (active). In addition, the Potency entry in experiment [2] and in experiment [3] was “inactive” throughout.
